Hits are enriched below; roughly 11% of the tested compounds scored in any of these assays.
BAZ2B block: inhibitors of human BAZ2B bromodomain; AID 504333; Potency, µM (titrated, usually from 114 µM), for inactives: at the top dose activity change, negative = inhibition, hits mostly inhibitors; 360,000 tested, 4.4% active; AlphaScreen BAZ2B-H3K14Ac peptide displacement; Q9UIF8; also: % is scaled to controls: 0 for no effect and ±100 for the full control effect; nearly all actives have a fitted effect of over 60% in size
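AlphaScreen displacement: compounds (up to 110uM) incubated 30 min at room temperature with a preformed 50 nM BAZ2B/50 nM biotinylated H3K14Ac peptide complex in PBS pH 7.4 with Tween-20. Donor and acceptor beads at 10 ug/mL final added, 20 min light-protected before reading.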
G9a inh: blocks human histone lysine methyltransferase G9a | Potency, µM (top dose mostly 102 µM), without a hit: at the top dose activity, negative = inhibition, hits mostly inhibitors | AID 504332 | Q96KQ7 | 350,000 tested, 8.8% active | G9a H3K9 monomethylation, AlphaScreen, 2 h; also: % is scaled to controls: 0 for no effect and ±100 for the full control effect; nearly all actives have a fitted effect of over 75% in size
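Enzyme 20 nM + cpd, 15 min RT; add b-H3K9 pep 500 nM / SAM 20 uM; 2 h RT; anti-H3K9me1 Ab 0.5 ug/mL + SA donor / anti-rabbit acceptor beads 20 ug/mL each, 10 min; AlphaScreen read.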
VDR inhibitor: vitamin D3 receptor (human) inhibition; P11473; VDR-SRC2-3 peptide fluorescence polarization, 2 h; Potency, µM, for inactives: max response, negative = inhibition, actives largely listed as inhibitors; 400,000 tested, 0.93% active; AID 504847; also: % is scaled to controls: 0 for no effect and ±100 for the full control effect
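After 23 nl compound addition and a short centrifugation, plates sat for 2 hours at ambient temperature; polarization of fluorescence then indicated loss of VDR binding to peptide SRC2-3.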
JMJD2A Tudor: blocks the human JMJD2A Tudor domain; O75164; AlphaScreen JMJD2A-Tudor / H3K4me3 peptide binding; Potency, µM (highest dose often 114 µM), inactives show top-dose activity change, negative = inhibition, usual class: inhibitors; 390,000 tested, 4.4% active; also: % is scaled to controls: 0 for no effect and ±100 for the full control effect; nearly all actives have a fitted effect of over 50% in size
Target sequence (O75164 whole entry, looked up, the tested form may be a part): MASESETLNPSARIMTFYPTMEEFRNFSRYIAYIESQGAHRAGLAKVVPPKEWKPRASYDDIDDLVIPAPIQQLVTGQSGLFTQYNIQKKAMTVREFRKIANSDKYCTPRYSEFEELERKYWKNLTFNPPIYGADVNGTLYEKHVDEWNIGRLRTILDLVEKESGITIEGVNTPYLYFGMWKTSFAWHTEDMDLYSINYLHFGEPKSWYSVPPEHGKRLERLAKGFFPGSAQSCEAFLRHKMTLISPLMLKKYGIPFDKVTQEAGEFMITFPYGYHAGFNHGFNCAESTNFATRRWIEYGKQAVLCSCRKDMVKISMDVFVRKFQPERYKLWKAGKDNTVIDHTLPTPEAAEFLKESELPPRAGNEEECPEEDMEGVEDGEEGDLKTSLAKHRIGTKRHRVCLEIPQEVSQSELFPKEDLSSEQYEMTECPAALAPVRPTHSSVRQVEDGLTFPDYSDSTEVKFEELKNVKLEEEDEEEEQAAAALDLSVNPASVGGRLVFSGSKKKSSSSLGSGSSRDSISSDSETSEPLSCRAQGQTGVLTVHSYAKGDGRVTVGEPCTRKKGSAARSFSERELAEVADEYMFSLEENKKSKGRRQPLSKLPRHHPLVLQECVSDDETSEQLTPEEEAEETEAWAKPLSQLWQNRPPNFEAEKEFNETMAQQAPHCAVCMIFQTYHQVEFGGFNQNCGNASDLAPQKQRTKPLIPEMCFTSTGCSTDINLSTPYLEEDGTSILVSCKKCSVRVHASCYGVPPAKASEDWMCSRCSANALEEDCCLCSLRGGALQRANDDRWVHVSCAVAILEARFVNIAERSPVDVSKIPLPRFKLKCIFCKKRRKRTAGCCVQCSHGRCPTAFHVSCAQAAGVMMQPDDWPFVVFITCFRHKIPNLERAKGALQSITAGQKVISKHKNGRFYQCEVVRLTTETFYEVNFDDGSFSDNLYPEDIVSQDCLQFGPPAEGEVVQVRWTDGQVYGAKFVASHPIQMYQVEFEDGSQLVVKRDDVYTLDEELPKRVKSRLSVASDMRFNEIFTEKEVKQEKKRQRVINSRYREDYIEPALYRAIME
HP1b binding inh: HP1-beta chromodomain-methylated histone interaction inhibition; AID 540317; Potency, µM (series often up to 114 µM), for the others: top-dose activity change, negative = inhibition, most hits filed as inhibitors; AlphaScreen HP1-beta / biotin-H3K9me3 peptide binding; 390,000 tested, 0.56% active; also: nearly all actives have a fitted effect of over 70% in size
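Compound inhibition of the preformed complex between 50 nM HP1-beta and 50 nM biotinylated H3K9me3 peptide was read by AlphaScreen. Buffer was PBS pH 7.4 with 0.01% Tween-20. Incubations ran 30 min at room temperature, with 10 ug/mL donor/acceptor beads.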
PLK1 PBD block: PLK1 (human) polo-box domain binding inhibition; 360,000 tested, 2.8% active; AID 720504; Plk1 PBD binding of FITC phosphopeptide, fluorescence polarization; Potency, µM, inactives show max response, negative = inhibition, usual class: inhibitors; also: series mostly up to about 57 µM; % is scaled to controls: 0 for no effect and ±100 for the full control effect; nearly all actives have a fitted effect of over 65% in size
* marks the source's active call; other numbers are inactive results; ? = inconclusive; . = no result shown; [ ] = remark or other dose. Calls follow the shape of the dose curve; as a rule, active = well fitted curve in the direction sought with a large enough effect; inconclusive = small, poorly fitted or top-dose-only effect, or another doubt; inactive = no such curve, though single readings can be large; an effect the other way counts as inactive or inconclusive. Potency is read from the fitted curve at half-maximal effect.

SMILES	BAZ2B block	G9a inh	VDR inhibitor	JMJD2A Tudor	HP1b binding inh	PLK1 PBD block
Cc1ccc(S(=O)(=O)N(C)C)cc1NC(=S)NNC(=O)C(N)=O	-25%	45µM*	17%	-24%[11.4 µM]	37%	-3%
COc1cc(/C=N/n2c(C)nc3ccccc3c2=O)cc(OC)c1O	-27%	13µM*	-7%	-22%	44%	-3%
Cc1cc[n+]2c3c(cccc13)CCC2	1%	?	50µM*	?	-14%	13µM*
CC1CC(C)CN(C(=O)C(C)N(C)CC(=O)Nc2ccc(F)cc2)C1 (stereo unspecified)	8%	11%[12.7 µM]	16%	0%	26%	3%
CN(Cc1ccccc1)C(=O)COC(=O)/C=C/c1ccco1	.	35µM*	-14%	?	?	-18%
CC(NC(=O)c1cc(-c2ccc(Cl)cc2)on1)c1ccccc1 (stereo unspecified)	-1%	-44%[59 µM]	-3%	0%	17%	.
CCOc1ccc(C(=O)Nc2ccc3nc(SCC(=O)N(C)c4ccccc4)sc3c2)cc1	-7%	-4%[59 µM]	6%	-23%	12%	.
Cc1cc(C)n(-c2ccc(C(=O)Nc3cc(S(=O)(=O)N(C)C)ccc3Cl)cc2)n1	5%	79µM*	-20%	?	30%	-6%
CCOc1ccc(/C=C2\SC(=S)N(C)C2=O)cc1OC	-11%	.	6%	-18%	5%	-4%
C=C(CN(C)C)C(=O)c1ccc2c(c1)OCO2	.	.	79µM*	14µM*	?	15µM*
CCCCNC(=O)c1cc(-c2ccc(OC)cc2)nc2n[nH]c(-c3cccc([N+](=O)[O-])c3)c12	4%	8%[59 µM]	4%	-10%	43%	.
CCOC(=O)c1c(-c2ccccc2)csc1NC(=O)COc1ccc2c(C)cc(=O)oc2c1	10%	-8%[59 µM]	-17%	-25%[57.1 µM]	?	27µM*
O=C1CN(c2nc(-c3cccs3)nc3sc4c(c23)CCCC4)CCN1	-30%	8%[12.7 µM]	16%	-19%	36%	27µM*
CCc1ccc2oc(C(=O)NCCc3ccc(OC)c(OC)c3)cc(=O)c2c1	-4%	-4%[59 µM]	8%	-11%	36%	.
CCOC(=O)c1n[nH]c2ccccc12	4%	13%[59 µM]	4%	-12%	24%	-4%
COc1cc([C@H]2c3[nH]c4ccccc4c3C[C@H]3C(=O)N4[C@@H](c5cc(OC)c(OC)c(OC)c5)c5[nH]c6ccccc6c5C[C@H]4C(=O)N23)cc(OC)c1OC	-22%	?	-2%	-8%	29%	-1%
O=C(O)C1CCN(C(=O)c2ccccc2Cl)CC1	-2%	3%[59 µM]	2%	0%	36%	-3%
S=C(NCCN1CCOCC1)Nc1ccc(Nc2ccccc2)cc1	?	.	7%	-30%	?	-11%
COc1nccnc1NS(=O)(=O)c1ccc(NC(=S)NC(=O)c2ccccc2)cc1	?	40µM*	-33%	?	-16%	-7%
CCCN(C(=O)Cn1cnc2sc(C)c(S(=O)(=O)N3CCN(c4ncccn4)CC3)c2c1=O)c1cccc(C)c1	1%	0%[59 µM]	9%	-6%	42%	.
O=c1c2cn(Cc3ccc(F)cc3)c3ccccc3c-2nn1Cc1ccc(F)cc1	4%	32µM*	-11%	-22%	-11%	-6%
O=C(CSc1ccsc1[N+](=O)[O-])N1CCN(c2ccc(Cl)cc2)CC1	?	50µM*	2%	?	-16%	?
Cc1ccc(CSCCNC(=O)C2CCN(S(=O)(=O)Cc3ccccc3)CC2)cc1	-12%	-1%[59 µM]	18%	-3%	39%	.
COc1ccc2oc(C(=O)OCC(=O)N(C)CC(=O)Nc3ccc(C)cc3)c(C)c2c1	4%	50µM*	9%	-13%	18%	-3%
Brc1cccc(-c2nnc(CN3CCN(c4ccccn4)CC3)o2)c1	0%	6%[59 µM]	2%	-6%	35%	.
SMILES	BAZ2B block	G9a inh	VDR inhibitor	JMJD2A Tudor	HP1b binding inh	PLK1 PBD block
CN(C)CCNc1ncnc2c1ncn2[C@H]1CN(Cc2cccs2)C[C@@H](CO)O1	.	.	.	.	.	-1%
Cc1ccc(C)c(N2CCN(C(=O)c3cc4c(C)nc5ccccc5c4o3)CC2)c1	?	?	0%	?	-10%[57 µM]	4%
c1ccc(CNc2ccc3c(c2)ncn3C2CCCCC2)nc1	20µM*	7.9µM*	-3%	25µM*	-18%	?
Cc1cccc(NC(=O)CNC(=O)c2cccc(-n3cccc3)c2)c1C	14µM*	35µM*	5%	14µM*	?	?
Cc1cccn2c(=O)c(/C=C(\C#N)S(=O)(=O)c3ccccc3)c(N3CCCCC3)nc12	-24%	-47%	-20%	-21%	23%	7%
COn1c2c(c3c4nonc4ccc31)CCCC2	14%	10µM*	?	34%	103%	?
O=C(CCc1nnc(CCc2ccccc2)o1)N1CCCC1c1nccs1 (stereo unspecified)	3%	15%	-29%	-15%	41%	-4%
COc1ccc(CNc2ccc3c(c2)CCC3)cc1Br	-26%	35µM*	-1%	-24%	15%	5%
Cc1ccn2cc(-c3ccc(O)c(O)c3)nc2c1	71µM*	8.9µM*	-6%	40µM*	?	-6%
O=C(O)c1cc(S(=O)(=O)N2CCCCC2)ccc1Cl	-4%	5%	7%	-2%	36%	-4%
COc1cc(CNCc2cc(OC)c(OC)c(OC)c2)cc(OC)c1	?	.	-10%	20µM*	?	0%
Cc1ccc(NC(=O)C2C3C=CC(O3)C2C(=O)O)cc1C (stereo unspecified)	89µM*	3%[0.501 µM]	-1%	-10%	33%	4%
N/C(COc1ncn(-c2ccccc2)n1)=N\S(=O)(=O)c1ccc(Cl)cc1Cl	-3%	.	2%	-22%	30%	-15%
CCOC(=O)N1CCN(CCC(=O)Nc2cccc(Cl)c2C)CC1	15%	-4%[0.501 µM]	-7%	-6%	39%	-5%
Cc1cccc(C(=O)Nc2ccc(OCc3cc(=O)n4ccsc4n3)cc2)c1	-3%	-4%[59 µM]	7%	-11%	20%	.
COc1cc(C(CCN2CCOCC2)c2c(OC)cc(OC)c3c(-c4ccccc4)cc(=O)oc23)cc(OC)c1OC (stereo unspecified)	.	?	1%	79µM*	-20%	3%
Cc1ccc(CNC(=O)COCc2cc(-c3cccs3)on2)cc1	1%	-4%[59 µM]	8%	-10%	27%	.
Cc1ccc(S(=O)(=O)NCCc2nnc3ccc(SCC(=O)Nc4c(C)cc(C)cc4C)nn23)cc1	-14%	-10%[59 µM]	8%	-19%	15%	.
CC(C)CC(=O)NC(NC(=S)Nc1ccccc1)C(Cl)(Cl)Cl (stereo unspecified)	-1%	32µM*	?	-6%	8%	30µM*
COCc1c(Br)c(C)nc2sc3c(=O)[nH]nnc3c12	56µM*	35µM*	-7%	-14%	29%	?

Compound activity from PubChem BioAssay.
